Results on 40 compounds are retold here after PubChem BioAssay (NCATS).

Molecules are shown by their SMILES. Results filed as inconclusive are left out. Active and inactive are the calls of the source. The call rests on the fitted dose curve; in most records, active means well fitted cell-killing curve with a large enough effect; inconclusive means small, poorly fitted or top-dose-only effect, or effect the other way; inactive means no such curve, though single readings can be large or run the other way.
Potency means the concentration at half of the fitted maximal effect.

The nature of the test: Quantitative High-Throughput drug screen in 47 multiple myeloma cell lines against the NCATS MIPE library collection: MMM1_PLB cell viability assay (AID 1918976). Further: nearly all actives have a fitted effect of over 35% in size. As to conditions: MMM1 myeloma cells viability, CellTiter-Glo, 48 h; series mostly up to 45.8 µM. The source says: PI: Beverly A. Mock Ph.D.
Laboratory of Cancer Biology and Genetics,
Center for Cancer Research, National Cancer Institute,
National Institute of Health, Bethesda, Maryland
Drug resistance and disease progression are common in multiple myeloma (MM) patients, underscoring the need for new therapeutic combinations. […] We hypothesized that effective combinations would reduce MYC expression and enhance p16 activity. […] These preclinical data identify potentially useful drug combinations for evaluation in drug-resistant MM and reveal potential mechanisms of combined drug sensitivity.
Described herein is the primary MIPE qHTS used to cherrypick compounds. Validated compounds were then further tested for potential synergistic activiy.
[1] Peat TJ, Gaikwad SM, Dubois W, Gyabaah-Kessie N, Zhang S, Gorjifard S, Phyo Z, Andres M, Hughitt VK, Simpson RM, Miller MA, Girvin AT, Taylor A, Williams D, D'Antonio N, Zhang Y, Rajagopalan A, Flietner E, Wilson K, Zhang X, Shinn P, Klumpp-Thomas C, McKnight C, Itkin Z, Chen L, Kazandijian D, Zhang J, Michalowski AM, Simmons JK, Keats J, Thomas CJ, Mock BA. Drug combinations identified by high-throughput screening promote cell cycle transition and upregulate Smad pathways in myeloma. Cancer Lett. 2023 Aug 1;568:216284. doi: 10.1016/j.canlet.2023.216284. Epub 2023 Jun 24. PMID: 37356470; PMCID: PMC10408729.
SEQUENCE No. (e.g., 1, 2, 3, etc.); […] (e.g., Cells, Incubation, Reagent, etc.); VALUE and DESCRIPTION.
1; Cells; 5 uL; white, solid bottom 1536-well Greiner assay plate.
2; Compounds; 23 nL; Kalypsis pin tool (Wako USA) equipped with a 1536-well pin head to transfer to the assay plates.
3; Incubation; 48 hours; 37C incubation.
4; Reagent;5uL; CellTiter Glo (Promega).
5; Detector; 425V; Luminescence; Viewlux PerkinElmer.
NOTES (numbers refer to Sequence numbers above)
1. The cell-based screening methods employed in this study were like those previously published. Briefly, the corresponding myeloma cell lines were screened in 1,536-well plates with 500 cells, 5-uL per well for inhibition of cell viability (assessed by measuring ATP levels with CellTiterGlo).
2. NCATS MIPE 4.0 library of approved and investigational drugs were added using the Kalypsis pin tool. Wells treated with DMSO only for 100% viability and media only for 0% viability were used as controls.
3. The assay plates were covered and incubated for 48 hours in a 37C, 5% CO2 incubator with controlled humidity.
4. After 48 hours, CellTilter-GloTM luminescent substrate mix (Promega) reagent was added to the assay plate and plates we incubated for 5 min at room temperature.
5. Signal was measured as median relative luminescence units on a ViewLux (PerkinElmer) multiplate reader.
[1] Heske CM, Davis MI, Baumgart JT, Wilson K, Gormally MV, Chen L, Zhang X, Ceribelli M, Duveau DY, Guha R, Ferrer M, Arnaldez FI, Ji J, Tran HL, Zhang Y, Mendoza A, Helman LJ, Thomas CJ. Matrix Screen Identifies Synergistic Combination of PARP Inhibitors and Nicotinamide Phosphoribosyltransferase (NAMPT) Inhibitors in Ewing Sarcoma. Clin Cancer Res. 2017 Dec 1;23(23):7301-7311. doi: 10.1158/1078-0432.CCR-17-1121. Epub 2017 Sep 12. PMID: 28899971; PMCID: PMC6636827.
(In general: Cellular ATP, detected with luciferase, serves as a proxy for viable cell number.)
With `CCC1(C)CC(=O)NC1=O` (stereo not given), the Potency result was “inactive”. With `Cn1cnc2c1c(=O)[nH]c(=O)n2C` the figure was 10.5 µM (active); with `CCN1CCCC1CNC(=O)c1cc(S(=O)(=O)CC)c(N)cc1OC` (stereo not given), 5.26 µM (active); with `CC(C)(Oc1ccc(C2CC2(Cl)Cl)cc1)C(=O)O` (stereo not given), “inactive”.

On to `CCCCc1oc2ccccc2c1C(=O)c1cc(I)c(OCCN(CC)CC)c(I)c1`, for which the Potency was 18.7 µM (active). With `CNCCCC12CCC(c3ccccc31)c1ccccc12` the figure was 20.9 µM (active). Regarding `CN(Cc1cnc2nc(N)nc(N)c2n1)c1ccc(C(=O)N[C@@H](CCC(=O)O)C(=O)O)cc1`, the Potency was 18.7 µM (active). With `OCCN(CCO)c1nc(N2CCCCC2)c2nc(N(CCO)CCO)nc(N3CCCCC3)c2n1`, the Potency was 23.5 µM (active).

For the compound `O=C1c2c(O)ccc(O)c2C(=O)c2c(NCCNCCO)ccc(NCCNCCO)c21`, the Potency is 1.48 µM (active). With `CC(CCc1ccc(O)cc1)NCCc1ccc(O)c(O)c1` (stereo not given) the figure was 10.5 µM (active); with `O=C1Cc2cc(CCN3CCN(c4nsc5ccccc45)CC3)c(Cl)cc2N1`, 23.5 µM (active); with `CCOC(=O)C(C)(C)Oc1ccc(Cl)cc1`, 7.43 µM (active). With `Clc1ccc(C(c2ccccc2Cl)C(Cl)Cl)cc1` (stereo not given) the figure was 20.9 µM (active); with `O=c1[nH]cc(F)c(=O)[nH]1`, 5.9 µM (active). On to `COc1ccccc1N1CCN(CC(O)COc2cccc3ccccc23)CC1` (stereo not given), for which the Potency is 6.62 µM (active). With `CCc1cccc2c3c([nH]c12)C(CC)(CC(=O)O)OCC3` (stereo not given) the figure was 4.18 µM (active). Regarding `CN1CCN(CCCN2c3ccccc3Sc3ccc(Cl)cc32)CC1`, the Potency is 26.4 µM (active). With `C[C@@H]1CC(=O)NN=C1c1ccc(NN=C(C#N)C#N)cc1`, the Potency was 18.7 µM (active). Consider `NCCc1cnc[nH]1`, for which the Potency was 0.0132 µM (active).

As to `CN(C)CCC=C1c2ccccc2C=Cc2ccccc21`, the Potency is 4.18 µM (active). With `Nc1nc2c(ncn2COC(CO)CO)c(=O)[nH]1` the figure was 23.5 µM (active). As for `CN1CCN2c3ccccc3Cc3ccccc3C2C1` (stereo not given), the Potency is 20.9 µM (active). To `COc1cc2nc(N3CCN(C(=O)C4COc5ccccc5O4)CC3)nc(N)c2cc1OC` (stereo not given) belongs 20.9 µM (active); to `CC1(CN2CCC(n3c(=O)[nH]c4ccccc43)CC2)OCc2ccccc2-n2cccc21` (stereo not given), 5.9 µM (active). In the case of `NS(=O)(=O)c1cc2c(cc1Cl)NCNS2(=O)=O`, the Potency was 16.6 µM (active).

With `Cc1ccc(C(=O)Nc2ccc(S(=O)(=O)O)c3cc(S(=O)(=O)O)cc(S(=O)(=O)O)c23)cc1NC(=O)c1cccc(NC(=O)Nc2cccc(C(=O)Nc3cc(C(=O)Nc4ccc(S(=O)(=O)O)c5cc(S(=O)(=O)O)cc(S(=O)(=O)O)c45)ccc3C)c2)c1`, the Potency is 0.0372 µM (active). To `CN(C)C(=O)C(CCN1CCC(O)(c2ccc(Cl)cc2)CC1)(c1ccccc1)c1ccccc1` belongs 16.6 µM (active); to `CS(=O)(=O)CCNCc1ccc(-c2ccc3ncnc(Nc4ccc(OCc5cccc(F)c5)c(Cl)c4)c3c2)o1`, 18.7 µM (active). Consider `Fc1ccc([C@@H]2CCNC[C@H]2COc2ccc3c(c2)OCO3)cc1`, for which the Potency is 14.8 µM (active). For the compound `CS(=O)(=O)Nc1ccc([N+](=O)[O-])cc1Oc1ccccc1`, the Potency was 11.8 µM (active). As to `NCCCCCC(=O)O`, the Potency was 0.296 µM (active).

`CC[C@@]1(O)C(=O)OCc2c1cc1n(c2=O)Cc2cc3c(CN(C)C)c(O)ccc3nc2-1`: the Potency was 18.7 µM (active). With `CC(C(=O)O)c1cccc(C(=O)c2ccccc2)c1` (stereo not given) the figure was 0.833 µM (active); with `NC(CO)C(=O)NNCc1ccc(O)c(O)c1O` (stereo not given), 7.43 µM (active); with `CN(C)CCCN1c2ccccc2CCc2ccc(Cl)cc21`, 20.9 µM (active). With `NC(=O)NO` the figure was 2.09 µM (active); with `NC12CC3CC(CC(C3)C1)C2`, “inactive”; with `CC1COc2c(N3CCN(C)CC3)c(F)cc3c(=O)c(C(=O)O)cn1c23` (stereo not given), 11.8 µM (active). With `CN1C2CCC1CC(OC(=O)C(CO)c1ccccc1)C2` (stereo not given) the entry was “inactive”; with `CC#C[C@]1(O)CC[C@H]2[C@@H]3CCC4=CC(=O)CCC4=C3[C@@H](c3ccc(N(C)C)cc3)C[C@@]21C`, 4.18 µM (active).
